tested on: PXR:RXRa (NR concentration 270 nM, RXRa partner concentration 90 nM); test: PBM binding z-score (relative to random genomic background probes); higher = stronger binding; sequences stand for … in GC…GCGATTGACAGCGTAGAATGAAGG
Outline: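 Probes were double-stranded and carried 34-nt variable regions with direct-repeat seeds, single-nucleotide variants, half-site ablations and random human genomic background sequences, printed on custom Agilent 4×180K protein-binding microarrays. Arrays were incubated 1 h with ligand-free nuclear receptor dimers in PBS pH 7.4, 2% milk, 0.02% Triton X-100, 1 mM DTT, 0.2 mg/mL BSA and 0.4 mg/ml salmon testes DNA. Antibodies against each partner (one per run) detected binding, and scanned fluorescence was regression-normalized. Binding z-scores use the random background probes as reference.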

Sequence	PBM binding z-score
CAAACTAGGACAAGAGGTCAAAGTCCGCTTCCCG	5.45
GGAACAAGGGCAAAGTTGATAGCATCTGTCGACG	0.784
ACTTACGGGTCAAAGAGGTTATAGCACGCGTATA	4.91
CCGACTGGGGCATAAGGTTACCAGAAGCCAGCCC	0.265
ACTATTAGTTGAGACGAGAGCAACCGATAGGTTG	-0.467
TCGAGTAGGTTAGTCAGGGCATTCAGCCAACATA	0.173
TCGAGTAGGTGAGGGGCATTCAGAATGGCGTCGA	0.21
ATATGTAGGTTAAGGTTCATTCAGGTTGGTTCGC	4.08
AGAATGAGGTTATTCGTAGATCAGGGAAGAAAGT	1.44
GCGACTGGGGCACAGCAGGTTACCATAAGGTTGG	0.113
GGAACGCGGGCATTCGAGTTGATAGCATGGCGAT	-0.103
CCTACTGGGCTACGAAAGGTCATTGATTCAGTGA	5.08
ACTTACCGGTCAACGAGGTTATAGCACGCGTATA	2.33
CTCGAAAGGTCGTGCTCAGGTGAGGATACCAAAC	3.15
GCTATGAGTTGAAAGGGCAACCGAATGATTCTCG	1.62
ATTTGTAGGTTAAGGGTCATTCAGGTTGGTTCGC	5.87
TATTGTAGATCAAGCAGGTTAAGAAAGCCTGAGT	0.218
CGTCATAGTTCAACTAAGGTAACGTAAAGCACGC	3.86
TGTCAAAGTTCAAAGGTAACCTAAGTATCCACAC	5.7
CGTCCATGGTCAGAGAGGTCAGTGAATGCCGAGT	3.11
ACTCGGAGGACAAAGGTCAGAGGTACGCCAGTGA	3.86
CTCGAAAGGTCGGTTTAGGTGAGTATACGGATAA	1.51

From the supplement of paper PMC6555819
